# The list is not random: actives were taken first. Their share in the collection is about 2.3%.
# aSyn rescue = alpha-synuclein toxicity inhibition in yeast; Potency, µM (titrated, usually from 46.1 µM), without a hit: at the top dose growth rescue (activation), actives largely listed as activators; AID 652106; 0.14% of 370,000 active; Yeast expressing alpha-synuclein, growth rescue, BacTiter-Glo, 24 h; further: % of control where 0% means no effect; nearly all actives have a fitted effect of over 65% in size
#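 Rescue of yeast growth: cells expressing toxic alpha-synuclein, induced in galactose at OD600 0.02, incubated with compound 24 h at 30 C. ATP luminescence quantified growth; inhibitors of toxicity appear as activators.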
# Chronic BCR inh = inhibitors of chronic active B-cell receptor signaling; AID 493014; Potency, µM (highest dose often 46.1 µM), inactives show at the top dose activity change, negative = inhibition, hits mostly inhibitors; ABC-DLBCL IkBa-CBG/CBR reporter, luminescence ratio, 4 h; 0.05% of 340,000 active; active means well fitted inhibition curve with a large enough effect in the signal ratio, with a control signal flat, not every such curve was filed as active; inconclusive means small, poorly fitted or top-dose-only effect, or effect the other way, or a change in a side signal; the % refers to the signal ratio;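 further: plate controls were basal doxycycline-induced cells for no effect and cells given 10 µM MG132 for full effect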
#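 Cell line TMD8 (human ABC DLBCL), stably expressing tet-inducible CBG68-IkBa fusion and CBR; IMDM/0.5% FBS; cpd up to 46 uM; dox induction, 4 h, 37C/5% CO2; dual luminescence; green/red ratio; MG132 control.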
# FUS suppressor = suppressors of FUS proteinopathy in yeast; S. cerevisiae FUS-expressing, growth rescue, OD600, 24 h; Potency, µM (series often up to 76.6 µM), usual class: activators; 0.24% of 390,000 active; AID 1347120;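 further: plate controls were DMSO vehicle for no effect and reference control for full effect; nearly all actives have a fitted effect of over 55% in size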
#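 Steps: raffinose overnight preculture; dilution to OD 0.005 in 2% galactose minimal medium; compound addition (concentration series); 24hr at 30C, 99% humidity; absorbance read at 600 nm.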
# uPA generation = cell surface uPA generation inhibition. Potency, µM (top dose mostly 38.3 µM), for inactives: at the top dose activity change, negative = inhibition, usual class: inhibitors. 0.31% of 330,000 active. cell surface uPA generation assay, qHTS; active means well fitted inhibition curve with a large enough effect; inconclusive means small, poorly fitted or top-dose-only effect; inactive means no such curve, though single readings can be large or run the other way; tested in mouse RAW 264.7 cells; further: on the % scale 0 is the no-effect control and ±100 the full control effect; nearly all actives have a fitted effect of over 55% in size
# Abeta rescue = A-beta toxicity reversal in yeast; 0.063% of 410,000 active; Potency, µM (titrated, usually from 46.1 µM), usual class: activators; yeast expressing A-beta42, growth rescue, OD600, 48 h; response scale: 0% DMSO, 100% iron-clioquinol control; AID 1347071; further: nearly all actives have a fitted effect of over 55% in size
#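 Yeast A-beta toxicity model in growth medium with pinned compounds, 48 h at 30 C; growth read as absorbance at 600 nm. Normalized to FeCl3/clioquinol equimolar mix (positive) and DMSO (negative).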
# TDP43 rescue = inhibitors of TDP-43 toxicity in yeast; TDP-43 expressing yeast growth rescue, BacTiter-Glo, 24 h; Potency, µM (series often up to 46.1 µM), inactives show at the highest dose growth rescue (activation), most hits filed as activators; 1.8% of 410,000 active; AID 652104; further: % of control where 0% means no effect; nearly all actives have a fitted effect of over 50% in size
#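 Growth rescue of TDP-43-toxic yeast measured as ATP luminescence (BacTiter-Glo). Cells grown to mid-log in raffinose, induced in galactose at OD600=0.02, exposed to compound 24 hr at 30 deg C.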
# * hit, by the source's call; i = inactive; u = inconclusive; x = no result given. Unless noted, the call rests on the fitted dose curve; in most records, active means well fitted curve in the direction sought with a large enough effect; inconclusive means small, poorly fitted or top-dose-only effect, or another doubt; inactive means no such curve, though single readings can be large; an effect the other way counts as inactive or inconclusive. Potency means the concentration at half of the fitted maximal effect.
SMILES,aSyn rescue,Chronic BCR inh,FUS suppressor,uPA generation,Abeta rescue,TDP43 rescue
CCOC(=O)c1ccc(S(=O)(=O)N2CCC(C(=O)N3CCN(c4ccccc4OC)CC3)CC2)cc1,16.6%,x,x,-8.0%,i,16.6%
CC(C)(C)C1CCc2c(sc(NC(=O)c3ccco3)c2C(N)=O)C1 (stereo unspecified),0.1%,u,i,7.8%,i,12.5%
Cc1oc(C(=O)O)cc1COc1cccc2ccccc12,2.1%,9.2%,i,-4.0%,i,31.6µM*
COC(=O)c1ccc(CN(Cc2ccc(C(=O)OC)o2)C(C)(C)C)o1,1.2%,18.3%,x,2.6%,i,5.2%
CCSc1nnc(NC(=O)c2ccc3ccccc3n2)s1,-11.5%,u,i,-7.9%,i,-0.9%
CCc1nn(CCCC(=O)NC2CCCCC2C)c(=O)c2cc3occc3n12 (stereo unspecified),4.4%,x,i,x,i,22.4µM*
c1ccc(-c2cc3c(N4CCN(c5ccccc5)CC4)ncnc3s2)cc1,9.3%,-3.2%,i,4.8%,i,28.2µM*
CN(C)S(=O)(=O)c1cccc(COC(=O)Cc2c(F)cccc2Cl)c1,11.5%,-0.1%,i,-9.2%,i,u
COc1ccc(NC(=O)c2cc(CN3C(=O)c4ccccc4C3=O)ccc2OC)cn1,-4.9%,-1.1%,i,-9.9%,i,-3.6%
Fc1ccc(NC(=S)Nc2nccs2)cc1,-11.8%,u,i,u,u,22.4µM*
COc1ccc([C@H]2CC(=O)C=C(c3cccc(OC)c3)C2)cc1,0.2%,-1.0%,i,13.4%,i,11.2µM*
NC(Cc1ccc(Cl)cc1)C(=O)O (stereo unspecified),-5.7%,x,x,x,x,x
Cc1noc(-c2ccc(C(F)(F)F)cc2)c1NC(=O)Nc1ccc(Cl)cc1,4.2%,8.9%,i,-23.3%,i,15.4%
O=c1c(Cl)c(Cl)cnn1-c1ccccc1,-1.6%,u,i,3.55µM*,i,22.0%
COc1cc2c(O)c3c(c(-c4ccc5c(c4)OCO5)c2cc1OC)C(=O)OC3,-9.8%,u,8.91µM*,12.0%,i,-17.1%
Cc1cccc(OCCn2c(=O)n(C)c3ccccc32)c1,22.4µM*,-9.1%,i,u,i,u
CCn1c(CNC(=O)c2cccc(C)c2)nnc1SCC(=O)Nc1cccc(OC)c1,-12.1%,-12.3%,i,-1.1%,i,6.3%
CN1CCN(S(=O)(=O)c2ccc(N3CCc4ccccc4C3)nc2)CC1,5.5%,1.8%,i,-0.8%,i,-8.6%
O=C1CSc2ccc(C(=O)Nc3cccc(S(=O)(=O)Nc4ccc(Br)cc4)c3)cc2N1,-6.6%,u,7.08µM*,u,i,-14.2%
C[C@H](NC(=O)c1[nH]cnc1C(=O)Nc1ccccc1)c1ccccc1,-26.0%,u,i,-12.6%,i,25.1µM*
Cc1cccc(C)c1OCC(=O)N[C@@H](Cc1ccccc1)[C@@H](O)C[C@H](Cc1ccccc1)NC(=O)[C@H](C(C)C)N1CCCNC1=O,2.4%,x,31.6µM*,x,x,x
Cc1ccc(CSc2nnc(-c3cccs3)n2C)cc1,7.7%,u,i,-6.8%,i,u
COc1cc(O)c([C@@H](CC(=O)N2CC(C)CC(C)C2)c2ccc3c(c2)OCO3)c(OC)c1 (stereo partly specified),x,x,25.1µM*,x,x,x
CC1(C(=O)NCc2ccc(F)c(F)c2)Cc2c(-c3ccccc3)ccnc2O1 (stereo unspecified),9.1%,x,i,x,i,35.5µM*
Cc1cc(N(C)Cc2ccccc2)n2nc(-c3ccc(C(C)(C)C)cc3)nc2n1,x,x,u,x,i,15.8µM*
SMILES,aSyn rescue,Chronic BCR inh,FUS suppressor,uPA generation,Abeta rescue,TDP43 rescue
Cc1ccc(NC(=O)CCC(=O)NNC(=S)Nc2ccccc2)c(C)c1,-7.9%,-6.3%,i,-1.0%,i,-7.7%
CCOC(=O)CN1C(=O)Nc2ccc(Br)cc2C1c1ccccc1 (stereo unspecified),6.6%,u,i,-13.1%,i,6.7%
CC(C)c1ccc(CC(=O)N2CCC2(C)C(=O)Nc2cnc3ccccc3c2)cc1 (stereo unspecified),5.6%,x,i,x,i,u
Brc1ccc(-n2cccc2/C=N/n2cnnc2)cc1,-4.0%,-2.3%,i,-2.2%,i,5.0%
O=C(C(=Cc1ccc(F)cc1)c1ccccc1)c1ccc(O)cc1,-56.6%,x,x,6.6%,i,8.7%
Cc1cccc(CNC(=O)C2CCC(=O)N(C3CCCCCC3)C2)c1 (stereo unspecified),2.1%,2.1%,i,5.8%,i,14.2%
O=C(Cc1ccc(F)cc1)c1ccc(O)cc1O,6.9%,u,i,0.6%,i,12.6µM*
Cc1cc(-c2ccc(S(=O)(=O)Nc3ccccc3C)cc2)on1,x,x,i,x,i,23.0%
Cc1ccc(C(=O)N/C(=C\c2ccccc2)C(=O)NCc2cccnc2)cc1,-7.8%,-2.0%,i,-1.2%,i,2µM*
OC(CN1CCNCC1)Cn1ccc2ccccc21 (stereo unspecified),x,2.8%,x,x,x,x
CCNc1nc(NCC)nc(OCCOC(=O)c2ccccc2)n1,-2.0%,u,i,-4.6%,i,u
O=C(O)c1ccc(OS(=O)(=O)c2cccc(C(F)(F)F)c2)cc1,16.3%,-6.0%,i,17.5%,i,u
COc1ccccc1CNC(=O)COCc1cc(-c2ccc3c(c2)OCO3)on1,x,x,u,x,i,22.4µM*
CNc1ncc(C(=O)c2ccc(Cl)cc2)s1,-2.9%,-16.8%,i,-6.8%,i,10µM*
COc1ccccc1/C=C1/C(=O)N(c2cc(C)cc(C)c2)C(c2cccc([N+](=O)[O-])c2)S1(=O)=O (stereo unspecified),-14.0%,-0.4%,i,8.4%,i,11.2µM*
O=C(O)C(c1ccccc1)N1C(=O)/C(=C\c2ccc(-c3ccc(Br)cc3)o2)SC1=S (stereo unspecified),3.1%,1.8%,i,-11.8%,i,15.3%
Cc1ccc(C(=O)c2cn(CC(=O)NCc3ccccc3)c3nc(C)ccc3c2=O)cc1,x,x,i,x,i,5.4%
CC(=O)Nc1cc(-c2nc3ccccc3s2)ccc1C,x,x,i,x,i,-2.9%
O=[N+]([O-])c1ccc(CNc2cccc(F)c2)s1,19.0%,-0.5%,i,-8.7%,u,11.2µM*
O=C(Nc1cc(C(F)(F)F)ccc1-n1cncn1)c1ccc(Cl)cc1,15.2%,u,i,-1.7%,i,27.4%
CC(C)Oc1ccc(C(=O)OCC(=O)NC2CCCCCC2)cc1,0.8%,-2.6%,i,-2.9%,i,u
COc1ccc([C@@H]2Sc3cc(OC)ccc3N(CCN(C(C)C)C(C)C)C(=O)[C@H]2OC(C)=O)cc1,5.6%,-5.7%,i,x,i,11.6%
O=C(COC(=O)CC1CCCC1)Nc1cccc(F)c1,-6.5%,u,i,3.9%,i,16.0%

# Screening results from PubChem.
